Reference: PubChem BioAssay AID1159580 (chemical genetic matrix, 2015)
Where “and” joins values, the source holds several entries; their conditions need not be identical. Equal entries are not always repeated. Out of some 5,500 compounds screened, about 2,000 (36%) were called active. Not shown: some 18% with an inconclusive outcome. Cut-off read from the data, not from the text of the source: active = normalized growth mostly below about 0.91 (no sharp cut-off); inconclusive = no clear call, values can overlap the other calls; inactive = mostly above about 0.92. Some of the results follow.

Assay: chemical genetic growth profiling, strain panel (AID 1159580);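 note: tested at 20 µM; growth read once vehicle control cultures reached saturation at 30 °C; 1 = growth at the plate median or of vehicle wells; lower values mean less growth of the strain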
Settings: S. cerevisiae deletion strains, growth OD

Measured: normalized growth

COc1c2ccoc2cc2oc(C)cc(=O)c12
inactive: locus YAL021C, strain ccr4, stronger effect = lower value 1 | locus YAL026C, strain drs2, stronger effect = lower value 0.999 | locus YAL030W, strain snc1, stronger effect = lower value 0.987 | locus YBL061C, strain skt5, stronger effect = lower value 1 | locus YBR009C, strain hhf1, stronger effect = lower value 0.993 | locus YBR021W, strain FUR4, stronger effect = lower value 0.997 | locus YBR023C, strain chs3, stronger effect = lower value 0.991 | locus YBR171W, strain sec66, stronger effect = lower value 0.987 | locus YBR229C, strain ROT2, stronger effect = lower value 0.948 | locus YBR231C, strain swc5, stronger effect = lower value 0.99 | locus YBR279W, strain paf1, stronger effect = lower value 0.995 | locus YCL011C, strain gbp2, stronger effect = lower value 0.985 | locus YCL016C, strain dcc1, stronger effect = lower value 0.979 | locus YCL029C, strain bik1, stronger effect = lower value 0.98 | locus YCL069W, strain vba3, stronger effect = lower value 1.01 | locus YCR088W, strain abp1, stronger effect = lower value 0.99 | locus YDL005C, strain med2, stronger effect = lower value 1 | locus YDL035C, strain GPR1, stronger effect = lower value 0.972 | locus YDL040C, strain nat1, stronger effect = lower value 1 | locus YDL074C, strain BRE1, stronger effect = lower value 0.981 | locus YDL101C, strain DUN1, stronger effect = lower value 0.96 | locus YDL134C, strain PPH21, stronger effect = lower value 0.964 | locus YDL185W, strain tfp1, stronger effect = lower value 0.971 | locus YDL192W, strain arf1, stronger effect = lower value 0.945 | locus YDR001C, strain nth1, stronger effect = lower value 0.997 | locus YDR069C, strain doa4, stronger effect = lower value 1 | locus YDR101C, strain arx1, stronger effect = lower value 1.02 | locus YDR137W, strain rgp1, stronger effect = lower value 1 | locus YDR159W, strain sac3, stronger effect = lower value 1.02 | locus YDR162C, strain NBP2, stronger effect = lower value 0.905 | locus YDR195W, strain ref2 1.03 | locus YDR297W, strain sur2, stronger effect = lower value 1 | locus YDR318W, strain mcm21, stronger effect = lower value 0.945 | locus YDR334W, strain swr1, stronger effect = lower value 1 | locus YDR335W, strain msn5, stronger effect = lower value 1 | locus YDR388W, stronger effect = lower value 0.996 | locus YDR392W, strain spt3, stronger effect = lower value 0.961 | locus YDR502C, strain sam2, stronger effect = lower value 0.966 | locus YEL003W, strain gim4, stronger effect = lower value 1 | locus YEL037C, strain rad23, stronger effect = lower value 1 | locus YEL061C, strain CIN8 (second series), stronger effect = lower value 0.997 | locus YEL061C, strain CIN8, stronger effect = lower value 0.975 | locus YER015W, strain faa2, stronger effect = lower value 0.997 | locus YER016W, strain bim1, stronger effect = lower value 0.996 | locus YER110C, stronger effect = lower value 0.972 | locus YER111C, strain swi4, stronger effect = lower value 0.985 | locus YER155C, strain BEM2 (second series), stronger effect = lower value 0.999 | locus YER155C, strain BEM2, stronger effect = lower value 1 | locus YER167W, strain BCK2, stronger effect = lower value 0.98 | locus YFR010W, strain ubp6, stronger effect = lower value 0.985 | locus YGL078C, strain dbp3, stronger effect = lower value 0.999 | locus YGL086W, strain mad1, stronger effect = lower value 1.05 | locus YGL167C, strain pmr1, stronger effect = lower value 0.997 | locus YGL173C, strain kem1, stronger effect = lower value 0.984 | locus YGL227W, strain vid30, stronger effect = lower value 0.986 | locus YGL240W, strain doc1, stronger effect = lower value 1.01 | locus YGL248W, strain PDE1, stronger effect = lower value 0.928 | locus YGL253W, strain hxk2, stronger effect = lower value 0.988 | locus YGR078C, strain PAC10, stronger effect = lower value 0.922 | locus YGR135W, strain pre9, stronger effect = lower value 0.914 | locus YGR252W, strain gcn5, stronger effect = lower value 0.912 | locus YHR013C, strain ard1, stronger effect = lower value 0.993 | locus YHR027C, strain rpn1, stronger effect = lower value 0.995 | locus YHR030C, strain SLT2, stronger effect = lower value 0.987 and 1.04 | locus YHR079C, strain IRE1 (second series), stronger effect = lower value 1 | locus YHR079C, strain IRE1, stronger effect = lower value 1.04 | locus YHR094C, strain hxt1, stronger effect = lower value 0.978 | locus YHR129C, strain ARP1, stronger effect = lower value 0.981 | locus YHR142W, strain chs7, stronger effect = lower value 0.971 | locus YHR200W, strain rpn10, stronger effect = lower value 0.953 | locus YIL066C, strain RNR3, stronger effect = lower value 0.971 | locus YIL073C, strain SPO22, stronger effect = lower value 0.936 | locus YIL125W, strain kgd1, stronger effect = lower value 1 | locus YIR030C, strain dcg1, stronger effect = lower value 0.995 | locus YJL092W, strain hpr5, stronger effect = lower value 0.993 | locus YJL095W, strain BCK1 (second series), stronger effect = lower value 0.999 | locus YJL095W, strain BCK1, stronger effect = lower value 0.884 and 1.03 | locus YJL115W, strain asf1, stronger effect = lower value 1.01 | locus YJL129C, strain trk1, stronger effect = lower value 1.01 | locus YJL134W, strain LCB3, stronger effect = lower value 0.985 | locus YJL154C, strain vps35, stronger effect = lower value 1.01 | locus YJL164C, strain tpk1, stronger effect = lower value 0.989 | locus YJL166W, strain qcr8, stronger effect = lower value 0.984 | locus YJL168C, strain set2, stronger effect = lower value 1 | locus YJL187C, strain SWE1 (second series), stronger effect = lower value 0.947 | locus YJR043C, strain POL32, stronger effect = lower value 0.97 | locus YJR066W, strain TOR1, stronger effect = lower value 0.993 | locus YJR075W, strain HOC1, stronger effect = lower value 0.955
